# Source: PubChem BioAssay (National Center for Advancing Translational Sciences (NCATS))
# Only some compounds are listed: those with a hit (about 1.7% of all), similar ones and a draw of the others.
# HEK293 tox – cytotoxicity in counter-screen for GLP-1R inverse agonists; HEK293 cAMP-luciferase reporter cells, luminescence, 24 h; Potency, µM (top dose mostly 38.3 µM), inactives show top-dose activity change, negative = inhibition, most hits filed as inhibitors; 0.13% of 410,000 active; AID 624418;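 note: loss of luciferase light is scored as toxicity; % is set by controls: 0 for no effect and ±100 for the full control effect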
#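 Luminescence readout: signal drop marks cytotoxicity. Plated cells grew 12 h at 37 °C, 5% CO2, received 23 nL compound for 24 h, then got luciferase reagent, read after 12 min at RT.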
# GLP1R inv ag – acts as inverse agonist at human GLP-1 receptor. P43220. 1.6% of 410,000 active. HEK293 GLP-1R CRE-luciferase, luminescence, 24 h; GLP-1R form is constitutively active. Potency, µM (top dose mostly 38.3 µM), for inactives: top-dose activity change, negative = inhibition, actives largely listed as inhibitors. AID 624417; note: % is set by controls: 0 for no effect and ±100 for the full control effect; nearly all actives have a fitted effect of over 55% in size
# Target sequence (P43220 whole entry, looked up): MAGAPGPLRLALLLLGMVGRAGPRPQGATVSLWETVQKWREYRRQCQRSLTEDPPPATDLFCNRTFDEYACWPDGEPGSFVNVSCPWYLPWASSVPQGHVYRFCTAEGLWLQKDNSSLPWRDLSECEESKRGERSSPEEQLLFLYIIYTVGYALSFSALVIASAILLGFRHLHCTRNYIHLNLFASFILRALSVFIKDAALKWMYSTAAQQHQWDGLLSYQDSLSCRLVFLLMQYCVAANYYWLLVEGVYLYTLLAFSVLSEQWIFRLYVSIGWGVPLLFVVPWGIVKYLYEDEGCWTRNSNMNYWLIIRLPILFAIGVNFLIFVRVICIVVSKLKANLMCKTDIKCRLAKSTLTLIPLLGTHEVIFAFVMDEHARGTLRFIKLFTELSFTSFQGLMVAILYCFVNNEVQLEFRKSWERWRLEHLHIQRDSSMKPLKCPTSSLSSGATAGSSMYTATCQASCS
#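 Inverse agonism was detected as reduced cAMP-driven luciferase luminescence after 24 h compound treatment. The cells were HEK293 clones expressing constitutively active human GLP-1R with the reporter. Reporter-only and GPR119 cell lines served as counterscreen controls.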
# GLP-1R agonist – agonists of human GLP-1 receptor; 0.007% of 380,000 active; AID 624172; HEK293 GLP-1R CRE-luciferase, luminescence, 4-6 h; cells express a hypersensitive GLP-1R form; Potency, µM (series often up to 45.6 µM), without a hit: top-dose activation, usual class: activators; note: % of control where 0% means no effect
# * marks the source's active call; other numbers are inactive results; u = inconclusive; x = no result shown. Calls come from the whole dose curve; as a rule, active = well fitted curve in the direction sought with a large enough effect; inconclusive = small, poorly fitted or top-dose-only effect, or another doubt; inactive = no such curve, though single readings can be large; an effect the other way counts as inactive or inconclusive. Potency is the fitted concentration of half-maximal effect.
SMILES,HEK293 tox,GLP1R inv ag,GLP-1R agonist
COc1ccc(-c2cc3c(=O)n(CC(=O)NCCCN4CCC(Cc5ccccc5)CC4)ncn3n2)cc1,-1%,2.2µM*,0%
O=C(COc1ccccc1)Nc1ccccc1C(=O)OCc1cc(=O)n2nc(C3CC3)sc2n1,4%,-7%,x
O=C(Nc1ccc2c(c1)OCO2)c1cc(C2CCCCN2C(=O)c2ccc(Cl)cc2)on1 (stereo not given),-1%,u,9%
Cc1nn(-c2ccc(F)cc2)c(Cl)c1C(=O)OC(C)C(=O)N(C)C1CCCCC1 (stereo not given),-7%,5µM*,-5%
CCCn1c(SCC#N)nc2c(c1=O)C1(CCCC1)Cc1ccccc1-2,-12%,u,0%
COc1ccc(C(=O)NCCNc2nc3cc(C)cc(C)c3cc2C#N)c(OC)c1,8%,-13%,x
COc1cc(C(=O)NCCSc2ccc(F)cc2)cc(OC)c1OC,3%,-21%,-3%
CCOC(=O)C1(Cc2cccc(Cl)c2)CCCN(C(=O)c2occc2C)C1 (stereo not given),5%,11µM*,3%
Cc1ccc(NC(=S)NCc2ccccc2)cc1S(=O)(=O)N1CCCCC1,-22%,11µM*,2%
CCn1c(=O)cc(OCC(=O)NCc2ccc(F)cc2Cl)c2ccccc21,-4%,-2%,x
Cc1cc(NC(=O)COC(=O)C2CC2)ccc1Br,2%,u,-1%
Cc1cc(C)c2nc(N(CCCN(C)C)C(=O)c3ccc4c(c3)OCCO4)sc2c1,u,u,3%
CCc1c(C(=O)N/N=C/c2sccc2C)nnn1-c1nonc1N,-2%,6%,8%
Cn1cc(CN2CCCC(C(=O)c3ccc(-c4ccccc4)cc3)C2)cn1 (stereo not given),u,-37%,-9%
CCCOc1cccc(NC(=O)c2c(-c3ccccc3)noc2C)c1,-5%,u,-4%
Cc1ccccc1OCC(=O)OCC(=O)NC1CCCC(C)C1C (stereo not given),7%,4%,9%
O=C(NCCCN1CCOCC1)/C(=C/c1ccc(-c2cccc([N+](=O)[O-])c2)o1)NC(=O)c1ccccc1,-1%,-6%,-3%
CCC(C)n1c(=O)c2sccc2n2c(CCCC(=O)N3CCN(c4ccccc4)CC3)nnc12 (stereo not given),-5%,-10%,x
COc1ccc(Cl)cc1NC(=O)CN1C(=O)NC2(CCCC2)C1=O,-11%,-27%,1%
CNC(=S)N/N=C/c1ccccc1Cl,u,u,1%
Cc1csc(NC(=S)NC(=O)c2ccccc2)n1,u,3.5µM*,8%
Cc1cc(/C=C2\SC(=S)N(Cc3ccco3)C2=O)c(C)n1-c1cccnc1,66%,-2%,2%
CCOc1ccc(CCNC(=O)CCc2c(C)nc3c(c(C)nn3-c3ccc(C)c(C)c3)c2C)cc1,1%,2%,-1%
CC(/C=N/NC(=O)c1ccncc1)=C\c1ccccc1,-12%,5%,2%
CCCSc1nc2c3c(sc2c(=O)[nH]1)CC(C)(CC)OC3 (stereo not given),18%,22%,13%
SMILES,HEK293 tox,GLP1R inv ag,GLP-1R agonist
CCOC(=O)c1sc(NC(=O)Cn2nnc3sc4c(c3c2=O)CCCC4)nc1C,1%,3%,-7%
CC(C)CCNC(=O)CCn1c(=O)c2cccn2c2cccnc21,8%,6%,x
CCOC(=O)c1ccc(NC(=S)Nc2ccccn2)cc1,5.6µM*,u,1%
C[C@H](CO)N1C[C@H](C)[C@@H](CN(C)C(=O)Nc2ccc(C(F)(F)F)cc2)Oc2c(NC(=O)Nc3ccc(C(F)(F)F)cc3)cccc2C1=O,u,11µM*,-11%
Cc1[nH]c2ccc(C(=O)N3CCN(c4ccc(F)cc4)CC3)cc2c1C,1%,u,4%
O=C(NC1CC2CCC(C1)N2Cc1nnnn1Cc1ccco1)NC12CC3CC(CC(C3)C1)C2 (stereo not given),-9%,10µM*,-11%
COc1ccc(CCNC(=O)c2cccc(S(=O)(=O)N3CCCCC3)c2)cc1,-16%,u,2%
CCOC(=O)c1c(C)nc2ccc(Cl)cc2c1-c1ccccc1,-7%,10µM*,u
COc1cc(/C=C2/CCCC(C(=O)C(F)(F)F)=C2O)ccc1O,-1%,31%,10%
Cn1c(=O)c2cc(NC(=S)NC3CCCCC3)ccc2n1C/C=C/c1ccccc1,4%,-24%,-3%
O=C(COC(=O)c1ccc2[nH]c3c(c2c1)CCCC3)Nc1ccccc1Cl,-4%,11%,2%
COc1ccccc1CN(C)CC(=O)Nc1cccc(S(=O)(=O)N2CCCC2)c1,-19%,u,-3%
Cc1cc(N2CCN(C)CC2)nc2ccc(NC(=S)N3CCN(c4ccc(Cl)cc4)CC3)cc12,-3%,u,1%
CC1=Nc2cc(C(=O)NCCc3ccccc3)ccc2Sc2c(C)ccc(C)c21,u,u,11%
N#CCS(=O)(=O)c1ccccc1,-19%,8%,-2%
OC(COc1cccc2ccccc12)CN1CCN(c2ccccc2Cl)CC1 (stereo not given),u,u,26%
Cc1ccccc1C(=O)NC(=S)Nc1ccc(S(=O)(=O)N(C)c2ccccc2)cc1,8%,8.9µM*,-6%
Cc1cnc(C(=O)N(CC(C)C)c2c(N)n(CC(C)C)c(=O)[nH]c2=O)cn1,-5%,10%,5%
COc1ccc(/C=C(\NC(=O)c2ccccc2)C(=O)NC2CCCCC2)cc1,5%,-9%,x
CC(C)(C)OC(=O)NCCc1nnc(SCc2c(Cl)cccc2Cl)o1,10%,2%,3%
C1=C\CCC2(OCCO2)C2(CC/1)OCCO2,4%,-7%,0%
c1ccc(COc2cccc(-c3cc4nc(NCc5cccs5)ccn4n3)c2)cc1,-14%,4.5µM*,16%
Cc1cc(N2CCN(C)CC2)nc2ccc(NC(=S)NCCCN3CCc4ccccc4C3)cc12,4.5µM*,u,22%
CC(NCC(=O)Nc1cc(S(=O)(=O)N2CCOCC2)ccc1Cl)c1ccc(Cl)cc1Cl (stereo not given),-16%,5.6µM*,0%
CCOC(=O)c1cccnc1SCC(=O)N(CC)c1cccc(C)c1,1%,u,22%
SMILES,HEK293 tox,GLP1R inv ag,GLP-1R agonist
O=C(CSc1nnc(-c2ccncc2)o1)Nc1cc(Cl)ccc1C(=O)O,-4%,-9%,0%
O=C(N/C(=C\c1ccccc1)C(=O)N1CCCCC1)c1ccc(Br)o1,4%,10µM*,-4%
Cc1cc2nc(-c3ccc[nH]c3=O)[nH]c2cc1C,74%,3.5µM*,16%
O=C(/C(=C/c1ccc(Cl)cc1)c1nc2ccccc2[nH]1)c1cccs1,u,4.5µM*,-8%
Cc1ccc2ccc(C(Nc3ccccc3)c3ccc(C(C)C)cc3)c(O)c2n1 (stereo not given),-6%,3.5µM*,x
CCn1cc2nc(SCc3cccc(C(F)(F)F)c3)n(CCc3ccccc3)c(=O)c2n1,3%,u,x
CCN(C(=O)c1ccc2c(c1)OCO2)C12CC3CC(CC(C3)C1)C2,1%,11µM*,28%
Cc1ccccc1S(=O)(=O)N1[C@@H](c2ccccc2)C(C(=O)O)=CC[C@H]1c1ccc(Cl)cc1,-13%,7.1µM*,-4%
